ATXN viability: Viability Counterscreen for Primary qHTS for Inhibitors of ATXN expression. S2 cells (HEK-293 line with an ATXN2-luciferase reporter) viability, CellTiter-Fluor protease fluorescence, 24 h. Potency, µM (titrated, usually from 56.7 µM), hits mostly cytotoxic. 400,000 compounds, 0.49% hits; also: nearly all actives have a fitted effect of over 40% in size
ATXN2 expr inh: Primary qHTS for Inhibitors of ATXN expression; HEK-293 ATXN2-luciferase reporter, luminescence, 24 h; Potency, µM (top dose mostly 57 µM), without a hit: at the top dose activity change, negative = inhibition, hits mostly inhibitors; 360,000 compounds, 0.72% hits; AID 1745845, 2022; also: % is scaled to controls: 0 for no effect and ±100 for the full control effect; nearly all actives have a fitted effect of over 55% in size
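ATXN2-luciferase reporter cells (luciferase flanked by upstream and downstream ATXN2 gene portions) were treated 24 h at 37 °C with compounds at up to 57 uM. SteadyGlo luminescence gave expression; GF-AFC fluorescence gave viability.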
HepG2 tox-1: qHTS for Inhibitors of TGF-b: Cytotox Counterscreen | HepG2 CAGA-GFP viability, ATP luminescence, 18 h | Potency, µM (top dose mostly 46.1 µM), inactives show at the top dose activity change, negative = cytotoxicity, hits mostly cytotoxic | 410,000 compounds, 0.76% hits | AID 588856, 2011
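CellTiter-Glo luminescence gave cytotoxicity after 18 hours at 37 degrees C. The cells were HepG2 CAGA-GFP in 1% FBS DMEM, stimulated with 500 pg/mL TGF-beta after compound addition. %Activity was normalised to no-cell wells (complete cell-killing) and DMSO (no toxicity), and curves were fitted and classified.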
A549 viability: Nrf2 qHTS screen for inhibitors: counterscreen for cytotoxicity. A549 ARE-Fluc cells, CellTiter-Fluor viability, 18-24 h. Potency, µM (top dose mostly 46 µM), inactives show at the highest dose activity change, negative = cytotoxicity, most hits filed as inhibitors. 390,000 compounds, 0.16% hits. AID 504648, 2011; also: % is scaled to controls: 0 for no effect and ±100 for the full control effect
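A549 ARE-Fluc cells in 5% FBS OPTI-MEM, 5000 cells/well, rested 2 h then exposed to compounds in concentration-response for 18-24 h at 37 °C. Viability by CellTiter-Fluor fluorescence (Ex 405/Em 525) after 30 min; luciferase luminescence (BugLite, 15 min, RT) read afterwards.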
TGFb inhibitor: qHTS for Inhibitors of TGF-b; Potency, µM (titrated, usually from 46.1 µM), for the others: top-dose activity, negative = inhibition, usual class: inhibitors; HepG2 CAGA-GFP TGF-b/SMAD3 reporter, GFP fluorescence, 18 h; TGF-beta stimulated, 500 pg/mL final; 410,000 compounds, 1.2% hits; also: % is scaled to controls: 0 for no effect and ±100 for the full control effect; nearly all actives have a fitted effect of over 65% in size
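Using HEPG2 CAGA-GFP reporter cells at 1000 cells/well, we pinned test compounds, stimulated with recombinant TGF-beta (500 pg/mL final) and measured total well GFP after 18 h.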
Nrf2 block: Nrf2 qHTS screen for inhibitors; A549 ARE-Fluc reporter, luciferase luminescence, 18-24 h; Potency, µM (top dose mostly 46 µM), without a hit: top-dose activity change, negative = inhibition, most hits filed as inhibitors; 360,000 compounds, 2.1% hits; AID 504444, 2011; also: % is scaled to controls: 0 for no effect and ±100 for the full control effect; nearly all actives have a fitted effect of over 60% in size
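Nrf2 activity is the BugLite luminescence, read 15 min after reagent at room temperature, following CellTiter-Fluor cytotoxicity readout (30 min, 37C). Compound titrations were applied for 18-24 h to 5000 A549 ARE_Fluc cells/well in 5% FBS OPTI-MEM.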
TGFb CAGA inh: qHTS for Inhibitors of TGF-b: Confirmation of Cherry Picks; shares compounds with TGFb inhibitor; HepG2 CAGA-GFP TGF-b reporter, GFP fluorescence, 18 h; cells stimulated with TGF-beta, 500 pg/mL; Potency, µM (titrated, usually from 46.1 µM), inactives show at the highest dose activity, negative = inhibition, actives largely listed as inhibitors; 1,600 compounds, 63% hits; AID 720534, 2013; also: % is scaled to controls: 0 for no effect and ±100 for the full control effect; nearly all actives have a fitted effect of over 65% in size
HepG2 tox-2: qHTS for Inhibitors of TGF-b: Cytotox Counterscreen for Cherry Picks | shares compounds with TGFb inhibitor | HepG2 CAGA-GFP viability, ATP luminescence, 18 h; cells stimulated with TGF-beta, 500 pg/mL | Potency, µM (titrated, usually from 46.1 µM), without a hit: at the top dose activity, negative = cytotoxicity, actives largely listed as inhibitors | 1,600 compounds, 27% hits | AID 720535, 2013; also: % is scaled to controls: 0 for no effect and ±100 for the full control effect; nearly all actives have a fitted effect of over 70% in size
CCL64 TGFb inh: qHTS for Inhibitors of TGF-b: CCL64 Cells Orthogonal Assay for Cherry Picks; shares compounds with TGFb inhibitor; CCL64 CAGA-GFP reporter, TGF-b stimulated, GFP fluorescence, 18 h; Potency, µM (series often up to 46.1 µM), for inactives: at the top dose activity, negative = inhibition, actives largely listed as inhibitors; 1,600 compounds, 41% hits; AID 720536, 2013; also: nearly all actives have a fitted effect of over 65% in size
TGFb COP inh: qHTS for Inhibitors of TGF-b: Hit Validation in HepG2 Cells using COP promoter | shares compounds with TGFb inhibitor | HepG2 COP-GFP TGF-b reporter, GFP fluorescence, 18 h; cells stimulated by added recombinant TGF-beta | Potency, µM (highest dose often 46.1 µM), inactives show top-dose activity, negative = inhibition, usual class: inhibitors | 1,600 compounds, 3% hits; also: nearly all actives have a fitted effect of over 70% in size
* hit, by the source's call; i = inactive; u = inconclusive; x = no result given. Rows were chosen to be rich in hits. Some 3.8% of all compounds tested hit in one or more screens of this group. Calls follow the shape of the dose curve; as a rule, active = well fitted curve in the direction sought with a large enough effect; inconclusive = small, poorly fitted or top-dose-only effect, or another doubt; inactive = no such curve, though single readings can be large; an effect the other way counts as inactive or inconclusive. Potency is read from the fitted curve at half-maximal effect.

SMILES	ATXN viability	ATXN2 expr inh	HepG2 tox-1	A549 viability	TGFb inhibitor	Nrf2 block	TGFb CAGA inh	HepG2 tox-2	CCL64 TGFb inh	TGFb COP inh
CC(C)CCNC(=O)c1cccc(S(=O)(=O)N2CCc3ccccc32)c1	i	-8.6%	-22.5%	2.0%	4.1%	-0.7%	x	x	x	x
O=[N+]([O-])c1ccc(CN2CCCCCC2)cc1	i	14.1%	17.0%	-0.4%	-0.2%	6.9%	x	x	x	x
Cc1ccc(NC(=O)Cc2ccccc2F)cc1S(=O)(=O)N1CCCCCC1	u	-25.1%	-29.8%	-0.2%	11.2µM*	u	8.2µM*	u	-22.8%	16.1%
CCC(=O)Nc1ccc2ccccc2c1	i	17.3%	17.8%	-0.7%	0.9%	9.9%	x	x	x	x
CCOc1ccc(CCN2C(=S)N([C@@H](Cc3ccc(O)cc3)CN3CCC[C@@H]3CN3C(=S)NC[C@@H]3Cc3ccccc3)C[C@@H]2Cc2ccc(O)cc2)cc1	u	0.0%	-0.9%	x	8.91µM*	x	6.51µM*	u	5.8µM*	44.2%
COc1ccc(S(=O)(=O)N2CCN(C)CC2)cc1NC(=O)c1ccccc1	i	1.0%	-5.1%	-1.5%	-17.7%	1.7%	x	x	x	x
CC(C)(C)OC(=O)[C@H](Cc1ccccc1)NC(=O)c1[nH]cnc1C(=O)Nc1cccc(Cl)c1	31.6µM*	u	-54.7%	-14.2%	10µM*	u	20.6µM*	18.4µM*	u	30.1%
CN(C)S(=O)(=O)N1CCc2ccc(NC(=O)c3ccc(C(F)(F)F)cc3)cc2C1	i	-8.8%	-38.3%	20.8%	u	u	-0.3%	u	-24.2%	0.8%
CC(C)[C@@H]1Cc2[nH][nH]c(=O)c2[C@H](C(C)C)O1	u	18.9%	x	x	x	x	x	x	x	x
COC(=O)c1cccc(NC2=NS(=O)(=O)c3ccccc32)c1	i	12.2%	-42.2%	-0.7%	u	x	x	x	x	x
CCCOc1ccc(C(F)(F)F)cc1NC(=O)CCc1c(C)noc1C	i	-7.6%	-17.3%	1.1%	0.6%	u	x	x	x	x
CCC(=O)Nc1c(S(=O)(=O)c2ccccc2)c2nc3ccccc3nc2n1C(C)c1ccccc1 (stereo not given)	i	-24.1%	-20.7%	-24.4%	12.6µM*	18.4µM*	u	-20.9%	u	26.2%
CCN(C[C@H]1N[C@@](Cc2ccccc2)(C(=O)OC)[C@H]2C(=O)N(Cc3ccccc3)C(=O)[C@@H]12)C(=O)Nc1ccc(F)cc1	u	-17.8%	-5.7%	-26.0%	12.6µM*	u	23.1µM*	-17.1%	u	-2.1%
CSc1cccc(NC(=O)CCCOc2ccc(Cl)cc2C)c1	i	5.5%	-19.4%	5.8%	12.6µM*	-3.7%	20.6µM*	-21.2%	15.9%	-15.8%
O=S(=O)(c1cc(C(F)(F)F)ccc1Cl)N1CCCCCC1	i	-0.7%	-10.7%	-5.4%	1.9%	-2.4%	x	x	x	x
Cc1ccnc(Nc2nc(-c3sc(C)nc3C)cs2)c1	u	-23.9%	3.16µM*	-1.5%	6.31µM*	u	9.2µM*	7.31µM*	u	-3.9%
COc1ccc(-c2csc(NC(C)c3nc4cc(C(F)(F)F)ccc4n3CCOCCO)n2)cc1 (stereo not given)	u	u	-22.7%	-18.2%	12.6µM*	u	23.1µM*	u	u	4.8%
O=S(=O)(c1ccc(NC(=S)NC23CC4CC(CC(C4)C2)C3)cc1)N1CCCCC1	u	x	-5.2%	x	0.1%	x	x	x	x	x
CCN(C(=O)CSc1nc2ccccc2n1CC(=O)NCc1ccc(OC)cc1)c1ccccc1	i	4.7%	-13.7%	10.0%	2.3%	x	x	x	x	x
COc1cc(/C=C/C(=O)c2ccc([N+](=O)[O-])o2)ccc1O	3.55µM*	u	-44.5%	u	1.12µM*	19.4%	4.11µM*	8.2µM*	2.91µM*	u
Cc1ccc(-n2c(SCc3ccc(C#N)cc3)nnc2-c2ccccn2)cc1	i	2.6%	-19.6%	-10.2%	-12.7%	-11.7%	x	x	x	x
O=C(C#Cc1ccccc1)Nc1cccc(F)c1	u	u	-4.7%	-4.0%	3.98µM*	14.8%	2.06µM*	6.51µM*	5.8µM*	-1.5%
CCOC(=O)c1c(N)sc2c(OCC)c(Br)ccc12	u	-16.2%	-26.2%	1.5%	u	-5.7%	x	x	x	x
Cc1nc(N2CCN(C(=O)c3ccco3)CC2)c2c3c(sc2n1)CCCC3	u	u	-20.4%	-22.5%	u	u	x	x	x	x
O=S(=O)(/C(=C\c1ccc(C(F)(F)F)cc1)c1nc2ccccc2[nH]1)c1ccccc1	7.08µM*	5.01µM*	17.8µM*	u	4.47µM*	16.4µM*	2.91µM*	2.59µM*	3.26µM*	u
C[C@H](NC(=O)c1[nH]cnc1C(=O)Nc1ccc(CNC(=O)OC(C)(C)C)cc1)C(=O)OC(C)(C)C	u	u	4.1%	-5.5%	15.8µM*	u	u	u	-28.3%	37.8%
Cc1ccc(NS(=O)(=O)c2cc(Br)cnc2N)c(Cl)c1	i	-9.9%	3.8%	2.4%	-9.9%	-10.3%	x	x	x	x
